# Compound activity as filed in PubChem.
# SARS PLpro yeast: inhibitors of SARS-CoV papain-like protease in yeast. AID 485353. 0.19% of 330,000 active. Potency, µM (titrated, usually from 32.9 µM), without a hit: at the top dose activity, positive = growth rescue, hits mostly activators. S. cerevisiae expressing SARS-CoV PLpro, growth rescue; calls by dose curve; further: 0% is about no effect; nearly all actives have a fitted effect of over 55% in size
# Sm TGR block: inhibitors of Schistosoma mansoni thioredoxin glutathione reductase. Q962Y6. Potency, µM (highest dose often 114 µM), inactives show at the highest dose activity change, negative = inhibition, hits mostly inhibitors. 3% of 360,000 active. purified TGR, DTNB reduction, TNB absorbance 405 nm; active means well fitted inhibition curve with a large enough effect; inconclusive means small, poorly fitted or top-dose-only effect; inactive means no such curve, though single readings can be large or run the other way; further: on the % scale 0 is the no-effect control and ±100 the full control effect; nearly all actives have a fitted effect of over 60% in size
#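 First, TGR (20 nM dispensed) and NADPH were mixed with compound. Second, a 15 min room-temperature incubation followed. Third, further NADPH and then DTNB were added to start the reaction. Finally, TNB absorbance was monitored kinetically.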
# * = called active by the depositor; u = inconclusive; x = no result given. The list is not random: actives were taken first. Their share in the collection is about 3%. Potency means the concentration at half of the fitted maximal effect.
SMILES,SARS PLpro yeast,Sm TGR block
Cc1ccc(N2C(=O)CC(c3ccccc3F)C3=C2COC3=O)cc1Cl (centres undefined),x,5%
COc1ccc(CNC(=O)c2noc(C(C)C)c2[N+](=O)[O-])cc1,1%,-13%
CC1(C)CC(N2CCOCC2)=CC(=[N+]2CCOCC2)C1,-1%,45µM*
O=C(CSc1ccc(-c2ccco2)nn1)NC1CCCC1,-3%,18µM*
O=C(/C=C/c1ccco1)N1CCN(c2ccc(F)cc2)CC1,0%,10µM*
Cc1ccc2c(c1)cc(C)c1nnc(SCC(=O)NCc3ccco3)n12,-1%,-23%
CCOc1ccc(NC(=O)CN2CCN(CC(=O)Nc3ccc(C(N)=O)cc3)CC2)cc1,2%,u
COc1cc(C(C2=C(O)CC(C)(C)CC2=O)C2C(=O)CC(C)(C)CC2=O)cc(OC)c1OC (centres undefined),-3%,16µM*
COc1ccc2c(=O)c3c(=O)n(Cc4ccco4)c(-c4ccccc4)nc3oc2c1,-1%,32µM*
COC(=O)C[C@]1(C(=O)OC)CN(C#N)N(c2ccc(Cl)cc2)C12c1ccccc1-c1ccccc12,-20%,-33%
Cc1cc(NC(=S)NC(=O)c2ccco2)c2ccccc2n1,0%,u
Cc1cccc(CNC(=O)CCCN2C(=O)CCn3nc(-c4cccn4C)cc32)c1,x,-7%
COc1cc(/C=C/c2[nH]c(=O)[nH]c(=O)c2[N+](=O)[O-])cc(OC)c1O,-7%,-35%
CCOc1ccc(C(=O)CCN2CCCCC2)cc1,11%,0.32µM*
Cc1ccc(C(O)(C(=O)NN(C(=O)c2ccccc2)c2ccccc2)c2ccc(C)cc2)cc1,3%,-3%
O=C(OCc1cc(Cl)ccc1OC(F)F)c1ccc([N+](=O)[O-])o1,-24%,13µM*
COc1ccc(NS(=O)(=O)c2ccc3c(c2)CCN3C(=O)CCC(=O)O)cc1Cl,x,0%
O=C(NC(=S)Nc1cccc2cc(O)ccc12)c1ccco1,3%,10µM*
N#C/C(=C/c1ccc(N2CCCCC2)o1)c1cccc(F)c1,-29%,2.5µM*
CCOC(=O)c1cc(C#N)c(=S)[nH]c1C,3%,1%
COC(=O)C1CCCCN1C(=O)CCc1nnc(CCc2c[nH]c3ccccc23)o1 (centres undefined),1%,0%
Cc1ccc(/C=C/C(=O)N2CCN(c3ncccn3)CC2)o1,-19%,3.2µM*
COc1ccccc1NC(=O)CN1C(=O)CCSc2ccccc21,x,1%
COc1ccc(-c2ccc(CCC(=O)O)n2Cc2ccco2)cc1,-1%,25µM*
CCn1cnc2cc(NCc3ccc(N(C)C)cc3)ccc21,1%,8.9µM*
SMILES,SARS PLpro yeast,Sm TGR block
CCOc1ccc(NC(=O)c2sc(-n3nc(C)c(Cc4ccc(Cl)cc4)c3C)nc2C)cc1,x,3%
CCCCNC(=O)C1CCN(c2nc3ccccc3nc2C(F)(F)F)CC1,x,4%
N#Cc1ccccc1NC(=O)C(=O)NCC(c1cccnc1)N1CCc2ccccc21 (centres undefined),x,6%
CCN(CC)C(=O)c1sc2c(c1C)c(=O)n(-c1ccc(Cl)c(Cl)c1)c(=O)n2Cc1ccccc1C#N,x,0%
COc1ccccc1C(CC(N)=O)c1ccco1 (centres undefined),22%,-6%
COc1ccc(OCc2nn3c(-c4ccco4)nnc3s2)cc1,-3%,u
O=C(/C=C/c1ccco1)c1ccc(O)cc1,1%,3.5µM*
O=C(CSc1nnc(-c2cnccn2)n1Cc1ccco1)c1ccc2ccccc2c1,0%,25µM*
COc1ccc(-c2[nH]c3ccccc3c2SCCNC(=O)c2cc(OC)c(OC)c(OC)c2)cc1,x,8%
O=C(CCS(=O)(=O)c1ccc(Br)cc1)Nc1ccc(Cl)c(C(F)(F)F)c1,x,-17%
CCc1c(C)c(C#N)c2nc3ccccc3n2c1Nc1cccc(C(F)(F)F)c1,x,2%
COc1ccc2c(C)c(CC(=O)NCc3ccc(C)cc3)c(=O)oc2c1OC,x,5%
O=C(/C=C/c1ccco1)Nc1ccccc1N1CCCC1,-2%,40µM*
COc1ccc(-c2nnc(SCC(=O)NCCc3ccc(OC)c(OC)c3)nc2-c2ccc(OC)cc2)cc1,x,-4%
COc1ccc(CCNC(=O)c2noc(C(C)C)c2[N+](=O)[O-])cc1OC,-4%,35µM*
O=C(Nc1c(Cl)ccc2nsnc12)c1cccnc1,-8%,3%
C/C(=C\c1cccc(Br)c1)C(=O)c1c(C)cc(C)[nH]c1=O,-2%,8%
CCC(C(=O)Nc1cc(C)ccc1C)n1c(=O)c(C(F)(F)F)nc2ccccc21 (centres undefined),x,-5%
Cc1ccc2c(c1)c(=O)c(C(=O)c1ccncc1)cn2CC(=O)Nc1ccc(C(C)C)cc1,x,5%
COc1ccccc1CNc1nc2nc(C)c(Cl)c(C)n2n1,x,0%
O=C1NC(=O)N(c2ccccc2)C(=O)/C1=C\C=C\c1ccccc1,1%,14µM*
O=C(N/N=C/c1cc(Br)c(Br)o1)c1cccnc1,-7%,28µM*
Cc1cccc(N2CCN(C(=O)Cn3c(-c4cccs4)cc4ccccc43)CC2)c1C,x,1%
Cc1cccc(N2CCN(CCCNC(=O)Cn3ncc4c([nH]c5ccccc54)c3=O)CC2C)c1 (centres undefined),x,2%
CC(C)(C)c1cc(/C=C2\NC(=O)NC2=O)cc(C(C)(C)C)c1O,0%,1.1µM*
SMILES,SARS PLpro yeast,Sm TGR block
COc1ccccc1C(=O)NCC1(N2CCN(C)CC2)CCCCC1,x,6%
COc1ccc2c(c1)c1c(c(=O)n(Cc3ccccc3)c(=O)n1Cc1ccc(C)cc1)n2C,x,-4%
COC(=O)c1sccc1NC(=O)C1C2C=CC(O2)C1C(=O)O (centres undefined),-2%,-8%
O=C1NC(=S)S/C1=C\c1coc2ccc(O)cc2c1=O,0%,-29%
O=C(CCS(=O)(=O)c1cccc2nonc12)Nc1ccc(F)cc1F,x,0%
Cc1noc(/C=C/c2ccco2)c1S(=O)(=O)N1CCC(C(=O)NC(C)c2ccccc2)CC1 (centres undefined),4%,0%
Cc1cc(C)n(CCc2nc(-c3ccco3)cs2)n1,5%,40µM*
CCOc1cc(/C=C2\CN(C)C/C(=C\c3ccc(O)c(OCC)c3)C2=O)ccc1O,-1%,13µM*
COc1ccccc1-n1ncc2c(=O)[nH]c(SCC(=O)Nc3ccc(Cl)cc3)nc21,x,-2%
COc1ccc(-c2nc(CSCC(=O)N3CCN(c4cccc(C)c4)C(C)C3)c(C)o2)cc1OC (centres undefined),6%,45µM*
O=C(N/N=C/c1ccco1)c1cc(-c2ccccc2)nc2ccccc12,u,-20%
COC(=O)c1cc(NC(=O)c2oc(=O)c3ccccc3c2-c2ccccc2)cc(C(=O)OC)c1,x,-1%
O=C(CN1CCN(S(=O)(=O)c2ccc(F)cc2)CC1)Nc1ccc(F)cc1F,-2%,9%
CCOc1ccc(-n2c(=O)c3c(C)c(C)sc3n(CC(=O)N3CCC(C)CC3)c2=O)cc1,x,5%
